Data taken from PubChem BioAssay AID651815 (National Center for Advancing Translational Sciences (NCATS), 2012).
Screen size: about 2,100 compounds; about 1,100 (52%) were called active. Inconclusive results (about 29%) are left out. Calls follow the shape of the dose curve; as a rule, active = well fitted inhibition curve with a large enough effect; inconclusive = small, poorly fitted or top-dose-only effect; inactive = no such curve, though single readings can be large or run the other way. So high a share suggests a set chosen from earlier hits. This is one part of the list.

The compounds below were run against DNA dC->dU-editing enzyme APOBEC-3F (Homo sapiens) (UniProt Q8IUX4) (assay: qHTS for inhibitors of Vif-A3F interactions: Cherry picks counterscreen). Details: HeLa A3F-eYFP/Vif cells, eYFP fluorescence, 24 h; series mostly up to 46.1 µM.
DNA dC->dU-editing enzyme APOBEC-3F (Homo sapiens), sequence (Q8IUX4 whole entry, looked up): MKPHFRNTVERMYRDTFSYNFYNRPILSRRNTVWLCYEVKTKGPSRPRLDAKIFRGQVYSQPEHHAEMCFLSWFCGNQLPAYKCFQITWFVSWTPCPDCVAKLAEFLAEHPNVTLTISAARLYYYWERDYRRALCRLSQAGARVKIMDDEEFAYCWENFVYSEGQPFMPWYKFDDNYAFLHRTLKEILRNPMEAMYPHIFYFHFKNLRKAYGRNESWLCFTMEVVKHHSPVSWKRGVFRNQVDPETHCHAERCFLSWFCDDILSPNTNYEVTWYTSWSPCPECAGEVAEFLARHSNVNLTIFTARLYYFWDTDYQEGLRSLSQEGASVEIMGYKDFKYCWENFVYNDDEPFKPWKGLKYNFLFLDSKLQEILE
Procedure, shortened: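 Rescue of Vif-driven A3F-eYFP degradation read as cellular eYFP fluorescence after 24 h compound exposure (several concentrations) in stable HeLa cells; MG132 (2 mM stock) as positive control.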
Also: nearly all actives have a fitted effect of over 65% in size.
Potency is read from the fitted curve at half-maximal effect.

Row | Compound | Potency
1 | COc1cccc(C(=O)Nc2ccc(N3CCCC3)cc2)c1 | 5.59 µM (active)
2 | Cc1cc(/C=C/c2ccnc3ccccc23)ccc1N | 16.4 µM (active)
3 | CCOC1=C/C(=C/c2c(N)n3nc(-c4ccccc4)sc3nc2=O)C=CC1=O | inactive
4 | Cc1ccc(S(=O)(=O)Nc2cc(-c3nn(C)c(=O)c4ccccc34)ccc2N2CCOCC2)cc1 | 12.5 µM (active)
5 | COc1ccc(NC(=O)C2(C)Cc3c(-c4cccc(NC(C)=O)c4)ccnc3O2)cn1 (stereo unspecified) | 7.04 µM (active)
6 | COC(=O)c1sccc1S(=O)(=O)N(CC(=O)Nc1cc(F)ccc1F)c1ccc(C)c(C)c1 | inactive
7 | FC(F)(F)c1ccccc1NC(=S)NN=C1CCCCCC1 | inactive
8 | COC(=O)CCC(=O)NC(=S)Nc1sc(C)c(C)c1C(N)=O | 1.25 µM (active)
9 | S=C(NN=Cc1ccccn1)Nc1ccccn1 | inactive
10 | N#CC(=Cc1ccccn1)c1nc(-c2ccc(Cl)cc2)cs1 | 12.5 µM (active)
11 | Cc1cc(/C=C2\SC(=S)N(C)C2=O)c(C)n1-c1ccccc1O | 18.4 µM (active)
12 | Cc1ccc(NC(=S)N=Nc2c(O)n(C)c3ccc(S(=O)(=O)N4CCOCC4)cc23)cc1 | inactive
13 | O=C1c2cccc3c([N+](=O)[O-])ccc(c23)C(=O)N1c1ccccn1 | inactive
14 | COc1cc(/C=N\Nc2ccc([N+](=O)[O-])cc2)ccc1OCC(=O)Nc1ccc(C)c(C)c1 | 0.651 µM (active)
15 | Fc1ccc(CNc2nc3ccc(Cl)cc3n3nnnc23)cc1 | 6.51 µM (active)
16 | CCCCN1C(=O)/C(=C/C=C2/CC(C)(C)CN2C)SC1=S | inactive
17 | Cc1ccc(N2C(=O)c3cccc4c(N5CCN(C)CC5)ccc(c34)C2=O)c2cccnc12 | 14 µM (active)
18 | COc1ccccc1-c1cc(NC=O)c2ncc(-c3ccc(S(C)(=O)=O)cc3)n2c1 | 5.59 µM (active)
19 | COc1ccc2cc(C(=O)C3CCCN(Cc4ccccn4)C3)ccc2c1 (stereo unspecified) | inactive
20 | CC(C)C1C(=O)N(Cc2cn(CCC3OCCCO3)nn2)CCS(=O)(=O)N1Cc1ccc(-c2cccc(CO)c2)cc1 (stereo unspecified) | inactive
21 | CCN(CC)c1ccc2cc(-c3nc(-c4cccs4)no3)c(=O)oc2c1 | 0.291 µM (active)
22 | O=C(NC(=S)N1CCN(C2CCCCC2)CC1)c1ccccc1 | inactive
23 | N#C/C(=C\c1ccc(Cl)cc1)c1nc2ncccc2[nH]1 | 15.8 µM (active)
24 | N#C/C(=C\c1ccc(N2CCOCC2)o1)C(=O)NCCc1ccccc1 | inactive
25 | Cc1coc(NC(=O)CSc2nc(-c3ccncc3)cc(C(F)(F)F)c2C#N)n1 | 7.31 µM (active)
26 | COCCN1C(=O)/C(=C/c2ccc(N3CCCC3)cc2C)SC1=S | 2.91 µM (active)

Row | Compound | Potency
27 | O=Nc1ccc(O)c2ncccc12 | inactive
28 | CCCN1C(=O)/C(=C\C=C2\N(CC)c3ccccc3C2(C)C)SC1=S | 2.59 µM (active)
29 | COc1ccc(Cn2c(C)nc3c(c2=O)c2nc4ccccc4nc2n3Cc2ccco2)cc1 | 18.4 µM (active)
30 | Cn1cccc1/C=C1\CC(C(C)(C)C)C/C(=C\c2cccn2C)C1=O (stereo unspecified) | 1.3 µM (active)
31 | CCOC(=O)Cc1csc(NC(=O)c2sc3nc4c(C)cc(C)cc4cc3c2N)n1 | 16.4 µM (active)
32 | COc1cc(/C=C2/SC(=S)N(CCC(=O)Nc3ccccc3)C2=O)cc(OC)c1OC | 23.1 µM (active)
33 | CC[N+](C)(C(=O)O)/C(=C\c1ccccc1)c1ccnc2ccccc12 (stereo unspecified) | 18.4 µM (active)
34 | COc1ccccc1N1CCN(C(=O)c2ccc3ncsc3c2)CC1 | inactive
35 | O=C1CC(c2ccccc2F)c2cc3c(cc2N1)CCC3 (stereo unspecified) | 2.5 µM (active)
36 | Nc1nonc1-c1nc2ccccc2n1Cc1ccc(F)cc1 | 8.86 µM (active)
37 | COc1ccc(C2=NOC(C(=O)NCc3ccc(F)cc3)C2)cc1OC (stereo unspecified) | 5.59 µM (active)
38 | CN1/C(=C/C=C(C#N)C#N)C(C)(C)c2ccccc21 | 2.91 µM (active)
39 | Cc1ccc(-c2ccc(/C=N/NC(N)=S)o2)cc1 | inactive
40 | COc1ccc2nc3sc(C(=O)Nc4cc(Cl)c(OC)cc4OC)cc3cc2c1 | 4.11 µM (active)
41 | CCCC1=Nc2cc(C(=O)NCc3ccco3)ccc2Sc2ccccc21 | 1.98 µM (active)
42 | O=C(/C=C/c1ccco1)NC(=S)Nc1cccc(-c2nc3ccccc3o2)c1 | 4.98 µM (active)
43 | Cc1cccc(C)c1OCC(=O)N/N=C/c1ccc2c(c1)OCO2 | 3.53 µM (active)
44 | Cc1ccc(CNC(=O)Cc2ccc(-n3cccc3)cc2)cc1 | 3.53 µM (active)
45 | Cc1c(Cl)cccc1-c1ccc(/C=C(\C#N)c2nc3ccccc3[nH]2)o1 | 16.4 µM (active)
46 | CCOC(=O)C(C)Oc1cccc2c(=O)n(CC(=O)NCc3ccco3)ccc12 (stereo unspecified) | 3.14 µM (active)
47 | Nc1c(C(=O)Nc2nccs2)sc2nc(-c3cccs3)cc(C(F)(F)F)c12 | 11.2 µM (active)
48 | CCN(CC)c1ccc(/C=C/c2ccncc2)cc1 | 13 µM (active)
49 | CCOC(=O)CN1C(=O)S/C(=C/c2ccc(N3CCCCC3)o2)C1=O | 4.61 µM (active)
50 | COc1cccc(N2CCN(Cc3nc4scc(-c5ccccc5)c4c(=O)[nH]3)CC2)c1 | 9.94 µM (active)
51 | CC[n+]1cc(C)ccc1/C=C/c1ccc(N(C)C)cc1 | 17.7 µM (active)
52 | COC(=O)c1c(-c2ccccc2Cl)noc1/C=C/N(C)C | inactive

Row | Compound | Potency
53 | CCCN1CCc2c(sc(NC(=O)c3ccc(S(=O)(=O)N(C)c4ccccc4)cc3)c2C(N)=O)C1 | 23.1 µM (active)
54 | CN(C)c1ccc(/C=N/NC(=O)c2ccccc2Cl)cc1 | 3.53 µM (active)
55 | O=C(N/N=C/c1ccc2c(c1)OCO2)c1cc(-c2ccco2)nc2ccccc12 | 12.5 µM (active)
56 | C(=Cc1c[nH]c2ccccc12)c1nccc2ccccc12 | 20.6 µM (active)
57 | O=C(Nc1ccc(Cl)cn1)c1cccc(S(=O)(=O)N2CCCCCC2)c1 | inactive
58 | Cc1ccc2c(Cl)c(C)c(N3CCCC3)nc2n1 | inactive
59 | CCOc1ncccc1C(=O)NCc1ccc(OC)cc1 | 8.86 µM (active)
60 | Cc1ccc2nc3sc(C(=O)N4CCCc5ccccc54)c(N)c3cc2c1 | 12.5 µM (active)
61 | CN(C)S(=O)(=O)c1ccc2c(c1)/C(=C/c1cc3c([nH]1)CCCC3)C(=O)N2 | 2.23 µM (active)
62 | COc1cccc(/C=N/n2c(C3CCCCC3)n[nH]c2=S)c1O | inactive
63 | O=C1COc2ccc(C(=O)CSc3nc4ccccc4c(=O)n3-c3ccc(Cl)c(Cl)c3)cc2N1 | 23.1 µM (active)
64 | COCCCNC(=S)N/N=C/c1cccc(OC)c1O | inactive
65 | O=C1c2ccccc2C(=O)c2cc(N3CCCCC3)ccc21 | 7.04 µM (active)
66 | O=C(O)c1cccc(-c2ccc(/C=N/Nc3ccc([N+](=O)[O-])cc3)o2)c1 | 18.4 µM (active)
67 | CCOC(=O)c1c(NC(=O)c2ccc(S(=O)(=O)N3CCC(C)CC3)cc2)sc2c1CCN(C)C2 | 18.4 µM (active)
68 | COC(=O)c1sc2nc(CSc3ccc(Br)cc3)[nH]c(=O)c2c1C | inactive
69 | Cc1ccc(NC(=O)CSc2nc3ccc(Nc4nc(N5CCOCC5)nc(N5CCOCC5)n4)cc3s2)cc1 | 20.6 µM (active)
70 | CN(C)c1ccc(/C=C(/C(=O)c2ccc(Cl)cc2Cl)n2cncn2)cc1 | 14 µM (active)
71 | Cc1cccc(C)c1Nc1nc2ccccc2nc1NS(=O)(=O)c1ccccc1 | 23.1 µM (active)
72 | O=C1OCC2=C1C(c1ccc3c(c1)OCO3)c1cc3c(cc1O2)OCO3 (stereo unspecified) | 1.25 µM (active)
73 | COc1ccc(-c2n[nH]c(C)c2-c2ccc(OC)c(OC)c2)c(O)c1 | 7.9 µM (active)
74 | Cc1ccc2nc(/C(C#N)=C\c3ccc(OC(=O)c4cccs4)cc3)[nH]c2c1 | 8.86 µM (active)
75 | O=C(COc1ccc(C(=O)c2ccccc2)cc1)NCc1ccc(F)cc1 | 1.98 µM (active)
76 | COc1ccc(NC(=S)NN(C)C(=S)Nc2ccc(OC)cc2)cc1 | 3.14 µM (active)
77 | CC1CCN(C(=O)C(C)Sc2nc(-c3ccccc3)cc(C(F)(F)F)n2)CC1 (stereo unspecified) | inactive
78 | CCS(=O)(=O)N1N=C(c2ccc(C)cc2)CC1c1cc2ccc(OC)cc2nc1Cl (stereo unspecified) | inactive

Row | Compound | Potency
79 | O=C(N/N=C/c1ccc(Cl)cc1)c1cc(-c2cccnc2)nc2ccccc12 | 4.44 µM (active)
80 | CCOC(=O)c1csc(NC(=O)c2cc(-c3ccccn3)nc3ccccc23)n1 | inactive
81 | O=c1[nH]c2cc(Br)cnc2nc1/C=C(\O)c1ccc(F)cc1 | 18.4 µM (active)
82 | COc1ccccc1Nc1nnc(SCC2CCCCO2)s1 (stereo unspecified) | 14 µM (active)
83 | CC(C)NC(=S)N/N=C/c1sc(N2CCCCC2)nc1-c1cccs1 | inactive
84 | COc1cc(/C=C2\C(=N)N3N=CSC3=NC2=O)cc(Br)c1OC(=O)c1ccco1 | inactive
85 | N#Cc1cc2ccccc2nc1SCC(=O)Nc1ccccc1N1CCOCC1 | inactive
86 | C=C(C)CNC(=S)N/N=C1\CCCCc2ccccc21 | inactive
87 | COc1ccc(N2CC(C(=O)N/N=C/c3ccc(C)cc3)CC2=O)cc1 (stereo unspecified) | 3.53 µM (active)
88 | CS(=O)(=O)N1N=C(c2ccccc2)CC1c1ccc2c(c1)OCO2 (stereo unspecified) | 14 µM (active)
89 | C=CCSc1nc2sc3c(c2c(=O)n1CC)CCC3 | inactive
90 | O=C(Nc1nnc(-c2ccc3c(c2)CCCC3)o1)c1c(F)cccc1F | inactive
91 | COc1ccc(-c2nc3c4ccccc4ccn3c2Cc2ccsc2)cc1OC | inactive
92 | Cc1ccc(-c2cc(-c3ccco3)c3c(N)c(C(=O)NN)oc3n2)cc1 | 14.6 µM (active)
93 | COc1ccc(/C=C2\Oc3cc(OC(=O)N4CCOCC4)ccc3C2=O)c(OC)c1 | inactive
94 | CO/N=C\CC(=O)Nc1ccc(Oc2ccccc2)cc1 | 1.98 µM (active)
95 | CCOc1ccc(C(=O)COC(=O)Cc2n[nH]c(=O)c3ccccc23)cc1 | 4.44 µM (active)
96 | CCC[N+](C)(C)c1ccc(/C=C/c2ccncc2)cc1 | 18.4 µM (active)
97 | O=C(CC1CC2CCC1C2)Nc1nc(-c2ccccn2)cs1 (stereo unspecified) | inactive
98 | CCCOc1ccccc1C1CC(=O)NC2=C1C(=O)CCC2 (stereo unspecified) | 7.04 µM (active)
99 | Cc1cc(Br)ccc1SCC(=O)OC/C(O)=C(\C#N)c1nc2ccccc2[nH]1 | inactive
100 | Cc1ccc(CNC(=O)C2CC(c3cc(C(F)(F)F)cc(C(F)(F)F)c3)=NO2)o1 (stereo unspecified) | 7.04 µM (active)
101 | Cn1c(=S)c2[nH]c(SCCN3CCCC3)nc2n(C)c1=O | inactive
